Values joined by “and” are separate entries in the source; they are usually repeats but may differ in a detail not shown here. Equal entries are not always repeated. Inconclusive results are not listed. Entries that show only a call come without a potency. Active and inactive are the calls of the source. Calls follow the shape of the dose curve; as a rule, active = well fitted cell-killing curve with a large enough effect in the repeat runs; inconclusive = weak or mixed curves, or effect the other way; inactive = no such curve, though single readings can be large or run the other way.
Potency is read from the fitted curve at half-maximal effect.

A short description of this test: qHTS assay to identify small molecule antagonists of the glucocorticoid receptor (GR) signaling pathway - cell viability counter screen (AID 720693). Also: nearly all actives have a fitted effect of over 55% in size. To be noted: GR-bla HeLa viability, CellTiter-Glo luminescence, 18 h, with 5 nM dexamethasone present; series mostly up to 58.5 µM. From the text:
National Center for Advancing Translational Sciences [NCATS]
NIH Chemical Genomics Center [NCGC]
U.S. Environmental Protection Agency [EPA]
National Institutes of Environmental Health Sciences [NIEHS]
National Toxicology Program [NTP]
U.S. Food and Drug Administration [FDA]
The Glucocorticoid receptor (GR) is one of the members of the nuclear receptor family of ligand-dependent transcription factors. GR plays a critical role in carbohydrate, protein and lipid metabolisms and programmed cell death. CellSensor GR-bla HeLa cell line (Invitrogen) contains a beta-lactamase reporter gene under the control of the glucocorticoid response element stably integrated into HeLa cells, a cervical cancer cell line that expresses glucocorticoid receptor. The activation of the reporter gene under culture conditions can be detected by fluorescence intensity. This cell line has been used to screen the Tox21 10K compound library and to identify the compounds that inhibit the GR signaling. The cytotoxicity of the Tox21 compound library against the GR-bla HeLa cell line was tested in parallel by measuring the cell viability using CellTiter-Glo assay in the same wells.
Tox21 Assay Protocol Summary:
The GR-bla HeLa cells were dispensed at 1500 cells/5 ul/well in 1536-well black wall/clear bottom plates using a Multidrop Combi (ThermoFisher Scientific, Waltham, MA) dispenser. After the assay plates were incubated at a 37 C/5% CO2 incubator for 4 hours, 23 nL of compounds dissolved in DMSO, positive controls or DMSO only was transferred to the assay plate by a pintool station (Kalypsys, San Diego, CA), followed by addition of 1 uL of dexamethasone (5 nM, final concentration in the well). The plates were incubated at 37 C for 18 hours. After 1 uL of LiveBLAzerTM B/G FRET substrate was added using a Flying Reagent Dispenser (Aurora Discovery, San Diego, CA), the plates were incubated at room temperature (RT) for 2 hours, and fluorescence intensity was measured by an Envision plate reader (PerkinElmer, Shelton, CT). After measurement of bla assay, 3 ul CellTiter-Glo (Promega, Madison, WI) was added to measure the cytotoxicity and the plates were then incubated at RT for 30 min. The luminescence was measured using a ViewLux (Perkin Elmer) plate reader.
(In general: Quantitative high-throughput screening tests each substance at several concentrations.)
As to `CCC(C)(C)c1ccc(O)cc1`, the Potency entry is “inactive”.

As to `O=c1oc2ccccc2c(O)c1C(CC(O)c1ccc(-c2ccc(Br)cc2)cc1)c1ccccc1` (stereo not given), the Potency is 23.9 µM (active) and 46.3 µM (active).

In the case of `CCN(N=O)C(N)=O`, the Potency entry was “inactive”.

For the compound `CCCCCCOC(=O)c1ccccc1C(=O)OCCCCCC`, the Potency result was “inactive”.

With `O=C1C=CC(=O)C=C1`, the Potency entry was “inactive”.

Turning to `Cc1c(COC(=O)[C@@H]2[C@H](/C=C(\Cl)C(F)(F)F)C2(C)C)cccc1-c1ccccc1`, the Potency result was “inactive”.

`CCCCNC(=O)n1c(NC(=O)OC)nc2ccccc21`: the Potency result is “inactive”.

For `O=C(O)CC[N+](=O)[O-]`, the Potency result was “inactive”.

Take `Oc1cc(Cl)ccc1Cl`: the Potency result is “inactive”.

`CCOc1cc(C=O)ccc1O`: the Potency result was “inactive”.

`NNC(N)=S`: the Potency entry is “inactive”.

As for `C=CC(=O)OCCO`, the Potency result was “inactive”.

On to `ClC1C(Cl)C(Cl)C(Cl)C(Cl)C1Cl` (stereo not given), for which the Potency result was “inactive”.

Consider `CNC(=O)Oc1cccc2c1OC(C)(C)O2`, for which the Potency result is “inactive”.

Consider `NCc1cccnc1`, for which the Potency result was “inactive”.

Consider `N#CCCCl`, for which the Potency entry was “inactive”.

As for `CCC(C)c1cc([N+](=O)[O-])cc([N+](=O)[O-])c1O` (stereo not given), the Potency entry is “inactive”.

`COc1ccc(C=O)cc1`: the Potency result was “inactive”.

Consider `C=C(C)C(=O)OCC1CO1` (stereo not given), for which the Potency result is “inactive”.

For the compound `Nn1cnnc1`, the Potency entry is “inactive”.

Regarding `Oc1cc(Cl)c(Cl)cc1Cl`, the Potency result was “inactive”.

In the case of `CC(O)CCO` (stereo not given), the Potency result is “inactive”.

Consider `Cc1ccc(N)c(N)c1`, for which the Potency result was “inactive”.

Regarding `O=P(Oc1ccccc1)(Oc1ccccc1)Oc1ccccc1`, the Potency result was “inactive”.

Regarding `CC(C)(c1cc(Cl)c(O)c(Cl)c1)c1cc(Cl)c(O)c(Cl)c1`, the Potency entry was “inactive”.

Take `N#CC(Br)Br`: the Potency result is “inactive”.

`CC1(C)C(C=C(Cl)Cl)C1C(=O)OC(C#N)c1cccc(Oc2ccccc2)c1` (stereo not given): the Potency result is “inactive”.

Consider `c1ccc(P(c2ccccc2)c2ccccc2)cc1`, for which the Potency result is “inactive”.

`N#Cc1cc(Br)c(O)c(Br)c1`: the Potency result was “inactive”.

For `O=P(O)(O)CCCl`, the Potency entry was “inactive”.

Take `CCC(CC)Nc1c([N+](=O)[O-])cc(C)c(C)c1[N+](=O)[O-]`: the Potency result was “inactive”.

Consider `O=Cc1ccco1`, for which the Potency result was “inactive”.

As for `CCN(CC)C(=O)SCc1ccc(Cl)cc1`, the Potency result is “inactive”.

Consider `COP(=O)(OC)OC`, for which the Potency entry was “inactive”.

Consider `COc1ccc(C(CN(C)C)C2(O)CCCCC2)cc1` (stereo not given), for which the Potency entry is “inactive”.

Turning to `Clc1nc(Cl)nc(Cl)n1`, the Potency entry is “inactive”.

As for `CC(C)=CC1C(C(=O)OCc2coc(Cc3ccccc3)c2)C1(C)C` (stereo not given), the Potency result is “inactive”.

As for `C=CCc1ccc2c(c1)OCO2`, the Potency result is “inactive”.

`Nc1ccncc1`: the Potency entry is “inactive”.

Take `O=[N+]([O-])c1c(Cl)c(Cl)c(Cl)c(Cl)c1Cl`: the Potency result was “inactive”.

For the origin of these results see PubChem BioAssay (Tox21).
